Experimental data as given in PubChem BioAssay (EPA / NIEHS).
More than one record can exist for a structure, and the calls need not agree. The source made the active and inactive calls. The calls were made as follows: active = hit-call score of the fitted dose curve at least 0.9, where 1 is the maximum; inactive = score below 0.9.

Target: CCAAT/enhancer-binding protein beta (Homo sapiens) (UniProt P17676)
Experiment: ATG_C_EBP_CIS: Attagene CIS-FACTORIAL HepG2 Assay for human CCAAT/Enhancer Binding Protein (C/EBP) beta (AID 2282927)
Details: HepG2 Attagene cis-factorial transcription factor reporter; actives raise or lower the signal
Experimental: ATG_CIS is a cell-based, multiplexed-readout assay that uses HepG2, a human liver cell line, with measurements taken at 24 hours after chemical dosing in a 24-well plate.ATG_C_EBP_CIS is one of 52 assay component(s) measured or calculated from the ATG_CIS assay. It is designed to make measurements of mRNA induction, a form of inducible reporter, as detected with fluorescence intensity signals by Reverse transcription polymerase chain reaction (RT-PCR) and Capillary electrophoresis technology.Data from the assay component ATG_C_EBP_CIS was analyzed into 1 assay endpoint. This assay endpoint, ATG_C_EBP_CIS, was analyzed with bidirectional fitting relative to DMSO as the negative control and baseline of activity. Using a type of inducible reporter, measures of mRNA for gain or loss-of-signal activity can be used to understand the reporter gene at the transcription factor-level as they relate to the gene CEBPB. Furthermore, this assay endpoint can be referred to as a primary readout, because this assay has produced multiple assay endpoints where this one serves a reporter gene function. To generalize the intended target to other relatable targets, this assay endpoint is annotated to the dna binding intended target family, where the subfamily is basic leucine zipper.
Human liver HepG2 cells are transiently transfected with multiple reporter transcription units (MRTUs) in 6-well plates using FuGene 6 reagent (Roche; 3 ml FuGene/1 mg DNA). The MRTU constructs are regulated by a cis-regulating element (promoter). […] A major difference between the CIS and TRANS system is that in CIS activities of endogenous TFs are measured, whereas the TRANS assay evaluates changes in activities of exogenous, chimeric NR-Gal4 proteins. […] At the end of 24 hour incubation, total RNA was isolated using TriZol reagent (Invitrogen). The isolated RNA is then reverse-transcribed using oligo(dT) primer and Mo-MLV reverse transcriptase (Invitrogen) with DNAse I (Ambion) treatment for 30 min. The one-tenth of the produced cDNA was amplified by PCR using Taq DNA polymerase (Invitrogen) and two reporter sequence-specific primers. The PCR products were fluorescently labeled by primer extension with 6-arboxyfluorescein (6-FAM) 5'-labeled reporter sequence-specific primer (2 min at 95 C, 20 s at 68 C and 10 min at 72 C) and these products were digested with 5U of HpaI (New England Biolabs) for 2h at 37 C. The fragments were purified using Qiaquick PCR columns (Qiagen), analyzed on an ABI 3130xL genetic analyzer (Applied Biosystems) with peak positions identified by using a set of X-rhodamine (ROX)-labeled MapMarker1000 molecular weight standards (BioVentures). The raw capillary electrophoresis data was processed using Attagraph software (Attagene).

Sequence of CCAAT/enhancer-binding protein beta (Homo sapiens) (P17676 whole entry, looked up): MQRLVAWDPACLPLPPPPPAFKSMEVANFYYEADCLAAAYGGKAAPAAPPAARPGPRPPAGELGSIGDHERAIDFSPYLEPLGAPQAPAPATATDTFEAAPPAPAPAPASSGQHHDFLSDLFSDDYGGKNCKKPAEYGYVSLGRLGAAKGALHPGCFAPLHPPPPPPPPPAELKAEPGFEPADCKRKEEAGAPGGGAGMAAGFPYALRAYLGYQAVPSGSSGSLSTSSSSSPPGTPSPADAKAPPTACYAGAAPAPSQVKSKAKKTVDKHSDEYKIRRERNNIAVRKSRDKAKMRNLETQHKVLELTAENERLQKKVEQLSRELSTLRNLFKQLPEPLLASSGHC

Row | SMILES | outcome | AC50
1 | CC(C)(OO)c1ccccc1 | inactive | 
2 | O=S(=O)(c1ccc(Cl)cc1)c1ccc(Cl)cc1 | inactive | 
3 | CNC | inactive | 
4 | CCc1ccccc1C | inactive | 
5 | CCOP(OCC)OCC | inactive | 
6 | BrCCBr | inactive | 
7 | Oc1c(I)cc(I)cc1I | inactive | 
8 | CC(=O)[O][Hg][c]1ccccc1 |  | 1.64 µM (active)
9 | CCc1ccccc1N | inactive | 
10 | CCNc1nc(NC(C)(C)C)nc(SC)n1 | inactive | 
11 | CC(Br)C(=O)O (stereo not given) | inactive | 
12 | NNC(=S)NN | inactive | 
13 | CC(=[OH+])/C=C(/C)[O-].CC(=[OH+])/C=C(/C)[O-].CC(=[OH+])/C=C(/C)[O-].[Al] | inactive | 
14 | CCCCOCCOC(C)=O | inactive | 
15 | O=C(CCl)CCl | inactive | 
16 | CCC1(c2ccc(N)cc2)CCC(=O)NC1=O (stereo not given) | inactive | 
17 | CCC[CH2][Sn]([CH2]CCC)([CH2]CCC)[O]C(=O)c1ccccc1 |  | 0.0581 µM (active)
18 | Cl/C=C/Cl | inactive | 
19 | COc1ccc(C=O)cc1 | inactive | 
20 | N#CCCO | inactive | 

Row | SMILES | outcome | AC50
21 | [O-][Cl+2]([O-])O | inactive | 
22 | COc1ccc(C=O)cc1OC | inactive | 
23 | Oc1ccc(-c2ccccc2)cc1 | inactive | 
24 | CC1CN1P(=O)(N1CC1C)N1CC1C (stereo not given) | inactive | 
25 | CCC(C)c1cccc(C(C)CC)c1O (stereo not given) | inactive | 
26 | ClC1=C(Cl)[C@]2(Cl)[C@H]3[C@H]([C@H]4C=C[C@H]3C4)[C@@]1(Cl)C2(Cl)Cl | inactive | 
27 | CC1(C)CCC(Cc2ccc(Cl)cc2)C1(O)Cn1cncn1 (stereo not given) | inactive | 
28 | O=C1C2(Cl)C3(Cl)C4(Cl)C(Cl)(Cl)C5(Cl)C3(Cl)C1(Cl)C5(Cl)C24Cl (stereo not given) | inactive | 17.7 µM (active)
29 | O=C1CCCN1 | inactive | 
30 | Cl/C=C\C[N+]12CN3CN(CN(C3)C1)C2 | inactive | 
31 | Clc1ccc(C2(Cn3cncn3)CC(Br)CO2)c(Cl)c1 (stereo not given) | inactive | 
32 | CC(=O)C(Cl)C(=O)N(C)C (stereo not given) | inactive | 
33 | CC(C)C1CCC(Cc2ccc(Cl)cc2)C1(O)Cn1cncn1 (stereo not given) | inactive | 
34 | Nc1ncc([N+](=O)[O-])s1 | inactive | 
35 | O=P(O)(O)CN(CP(=O)(O)O)CP(=O)(O)O | inactive | 
36 | O=C(NCO)NCO | inactive | 
37 | CC(=O)c1cc(C(C)(C)C)cc2c1CCC2(C)C |  | 159 µM (active)
38 | Cn1sc(Cl)cc1=O | inactive | 
39 | O=C(c1ccccc1)C(Cl)Cl | inactive | 
